CYP2C19 inh = inhibitors of human CYP2C19; inhibition, % at 5 µM; AID 778; P33261; actives 21% (n = 96,000); CYP2C19 Supersomes, luciferin-H EGE luminescence, 30 min;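 active = CYP2C19 inhibition above a set limit at 5 µM in the primary screen, cut at about 50% in these data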;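 note: plate controls were negative control wells for no effect and 2.5 mM tranylcypromine positive control for full effect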
CYP2C9 inh = blocks human cytochrome P450 2C9; P11712; CYP2C9 Supersomes, luciferin-H conversion, luminescence; inhibition, % at 5 µM; actives 20% (n = 96,000); AID 777;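 active = blocking of liver enzyme CYP2C9 beyond about 50% at 5 µM, limit read from the data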
CYP2C9 activ = increases human cytochrome P450 2C9 activity; recombinant CYP2C9, luciferin-H conversion, luminescence; active compounds read high; factor 1 = untreated enzyme, 0 = blocked; actives 1.4% (n = 96,000); activation factor at 5 µM;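 active = activation factor of 2 or more for CYP2C9 at a 5 µM dose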;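 note: 0 = sulfaphenazole-blocked wells and 1 = vehicle-only wells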
CYP2C19 act = increases human CYP2C19 enzyme activity | AID 1025 | recombinant CYP2C19, luciferin-H EGE luminescence; active compounds read high; 0 = fully inhibited enzyme, 1 = untreated enzyme | 96,000 tested, under 10 active | P33261 | activation factor at 5 µM;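 active = activation factor of at least 2 at 5 µM in the primary screen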;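 note: 0 = wells with 2.5 mM tranylcypromine and 1 = vehicle-only wells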
PTK2B oligo ant = Pyk2 (human) oligomerization antagonism | Q293 cells, Pyk2 FERM NanoBiT luminescence; active compounds read low | z-score (the deposit names both 25 µM and 10 µM) | actives 0.83% (n = 99,000) | Q14289;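 active = Z-score of -3 or lower, scaled per plate to the spread of control and sample wells; inactive = z-score above -3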;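 note: negative z-score means lost luminescence so less FERM oligomerization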
The depositor's hits bear a star; . = no result shown. The list is not random: actives were taken first. Their share in the collection is about 28%.

SMILES	CYP2C19 inh	CYP2C9 inh	CYP2C9 activ	CYP2C19 act	PTK2B oligo ant
CC(C)OP(=O)(c1ccc(N(C)C)cc1)C(O)c1c(Cl)cccc1Cl (stereo not drawn)	81*	55*	0.4	0.2	0.43
C/C(=N\NC(=O)C1COc2ccccc2O1)c1cccs1 (stereo not drawn)	80*	30	0.7	0.2	0.25
CCOC(=O)C1=C(C)NC(C)=C(C(=O)OCC)C1C(=O)OCC(=O)N1CCC(C)CC1	12	35	0.7	0.9	-0.07
Cc1n[nH]c(=O)nc1Nc1ccc(O)cc1	-6	-13	1.1	1.1	0.81
O=C(NCc1cc(C(F)(F)F)cc(C(F)(F)F)c1)C1CC(c2c(Cl)cccc2Cl)=NO1 (stereo not drawn)	62*	77*	0.2	0.4	.
O=C(COc1cc(Cl)c(Cl)cc1Cl)Nn1cnnc1	96*	82*	0.2	0	0.21
Cc1cc(NCCN2CCOCC2)n2ncc(-c3ccccc3)c2n1	28	25	0.7	0.7	0.09
CCn1c(SCC(=O)Nc2cccc(NC(=O)c3ccco3)c2)nnc1-c1cccs1	56*	65*	0.4	0.4	0.13
Clc1ccc(C2=Nn3c(nnc3-c3n[nH]c4c3CCC4)SC2)cc1Cl	.	.	.	.	-2.1
Clc1ccc(-c2nnc3sc(Cc4cccs4)nn23)c(Cl)c1	87*	78*	0.2	0.1	-1
CC(C)NC(=O)COC(=O)c1ccc(Cl)c(S(=O)(=O)N2CCCC2)c1	-4	-11	1.1	1	-0.04
CCOc1ccc(C(=O)/C=C/c2cn(CN3CCN(C)CC3)c3ccccc23)cc1	62*	64*	0.4	0.4	-2.7
CN1C(=O)OC(C)(CCc2ccccc2)C1(C)O (stereo not drawn)	25	-1	1	0.7	1
O=C(CSc1ncc(-c2ccccc2)n1-c1ccccc1)NCc1ccco1	50*	74*	0.3	0.5	-1.9
N#Cc1ccccc1NC(=O)COC(=O)c1ccc(S(=O)(=O)N2CCCC2)cc1	2	33	0.7	1	0.55
CC(=O)c1sc(NC(=O)c2ccco2)nc1-c1ccccc1	-1	19	0.8	1	.
Cc1nc(N2CCN(Cc3nc4ccccc4[nH]3)CC2)c2oc3ccccc3c2n1	84*	92*	0.1	0.2	0.03
COc1ccccc1N1CCN(C(=O)c2oc3ccccc3c2C)CC1	13	-10	1.1	0.9	-0.18
CCOC(=O)c1sc2ncn(C(C)C(=O)OC)c(=O)c2c1C (stereo not drawn)	57*	54*	0.5	0.4	0.62
O=C(CSc1ncnc2c1oc1ccccc12)c1cccs1	27	46	0.5	0.7	0.06
COc1ccc(NC(C)=O)cc1NC(=O)CSc1nnc(-c2cccnc2)n1C	4	-10	1.1	1	0.96
CC1(c2ccccn2)Nc2ccccc2-c2nc3ccccc3n21 (stereo not drawn)	69*	52*	0.5	0.3	-0.98
COC(=O)c1ccccc1NC(=O)COC(=O)c1ccco1	36	12	0.9	0.6	0.32
O=C(CSc1nc(-c2ccco2)cc(C(F)(F)F)n1)Nc1cccnc1	26	53*	0.5	0.7	-0.48
Cc1ccc(S(=O)(=O)N2CCCN(S(=O)(=O)C3CCS(=O)(=O)C3)CC2)cc1 (stereo not drawn)	27	-51	1.5	0.7	0.23
O=C(CCCC(=O)N(CC(=O)NC1CCCC1)Cc1ccccc1)Nc1ccccn1	46	50*	0.5	0.5	0.61
Cc1ccc(OC(=O)CCc2c(C)nc3ncnn3c2C)cc1	56*	10	0.9	0.4	1.3
COC(=O)c1sccc1-c1ccc(C(=O)Nc2cccc(Cl)c2)o1	43	72*	0.3	0.6	-0.86
Cc1ccc2[nH]c(=O)c(CN(Cc3ccco3)S(=O)(=O)c3c(C)ccc4nsnc34)cc2c1	10	14	0.9	0.9	1
COc1cc(S(=O)(=O)NCCCN2CCOCC2)ccc1Cl	75*	-141	2.4*	0.3	-0.33

Compound activity: PubChem, Sanford-Burnham Center for Chemical Genomics
